The results in this text go back to PubChem BioAssay (EPA / NIEHS).

Inconclusive results are not listed. Calls of active or inactive are those of the source. Rule for the calls, unless noted: active = hit-call score of the fitted dose curve at least 0.9, where 1 is the maximum; inconclusive = response in the unintended direction; inactive = score below 0.9.

As usually defined, the AC50 is the concentration at which the activity in the assay is half-maximal.

Experiment [1] has as its target Peroxisome proliferator-activated receptor gamma (Homo sapiens) (UniProt P37231). The experiment in a line: NVS_NR_hPPARg: NovaScreen (NVS) Nuclear Receptor Binding Assay for human Peroxisome Proliferator-activated Receptor gamma (PPARg) (AID 2283370). The method in brief:
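Fluorescence polarization measures competitive binding to extracted PPARg in a cell-free format. Reading is taken at 2 h; activity is signal loss relative to DMSO. Screening at 25 uM in duplicate preceded confirmatory dose series.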

Experiment [2] addresses human Serotonin Transporter (SERT), SLC6A4 (gene 6532) (UniProt P31645). The experiment can be described thus: NVS_TR_hSERT: NovaScreen (NVS) Transporter Assay for human Serotonin Transporter (SERT) (AID 2283372). The method in brief: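 Human platelet membrane preparation; displacement of radioligand from serotonin transporter measured after 1 h by filtration and scintillation counting. Single 25 uM duplicate screen, then concentration series for actives, with DMSO as negative baseline.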

In experiment [3] the test system is rat Norepinephrine Transporter (NET), gene 83511. The experiment can be described thus: NVS_TR_rNET: NovaScreen (NVS) Transporter Assay for rat Norepinephrine Transporter (NET) (AID 2283373). The method in brief: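 Competitive radioligand displacement at the rat NET using forebrain membrane preparations, 1 h incubation, filter-based scintillation readout. Primary testing in duplicate at a single 25 uM concentration; confirmed actives retested across concentrations.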

Experiment [4] has as its target human Dopamine Transporter (DAT), SLC6A3 (gene 6531) (UniProt Q01959). The experiment can be described thus: NVS_TR_hDAT: NovaScreen (NVS) Transporter Assay for human Dopamine Transporter (DAT) (AID 2283374).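 Note: activity means loss of bound radioligand signal relative to DMSO.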 The method, boiled down:
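Duplicate single-point screening at 25 uM preceded concentration-series follow-up of actives. Binding was measured by competitive displacement of a radioligand from DAT protein, filter-counted by scintillation 1 h after dosing. Decrease relative to DMSO taken as activity.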

The target in experiment [5] is rat Serotonin Transporter (SERT), Slc6a4 (gene 25553) (UniProt P31652). The experiment can be described thus: NVS_TR_rSERT: NovaScreen (NVS) Transporter Assay for rat Serotonin Transporter (SERT) (AID 2283375). The method in brief:
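Steps: rat forebrain membranes dosed with chemical (25 uM duplicate primary; concentration series for actives); 1 h incubation; labelled ligand bound, filtered, counted by scintillation. Activity scored as signal loss vs DMSO.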

Experiment [6] deals with human Norepinephrine Transporter (NET), SLC6A2 (gene 6530) (UniProt P23975). The experiment in a line: NVS_TR_hNET: NovaScreen (NVS) Transporter Assay for human Norepinephrine Transporter (NET) (AID 2283377).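 Note: cell-free membrane protein extracted from CHO cells expressing human NET; displacement of radioligand from human NET seen as loss of scintillation signal.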 The method in brief:
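Single-concentration duplicate screen at 25 uM, then concentration-response for actives; displacement of specific radioligand from human NET in CHO membrane extracts, filter-based scintillation detection at 1 h relative to DMSO.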

Experiment [7] addresses Agonist Androgen Response Element (ARE), AR (gene 367) (UniProt P10275). The experiment can be described thus: OT_AR_ARELUC_AG_1440: Odyssey Thera (OT) 24-hour CHO-K1 Luciferase Assay for Agonist Androgen Response Element (ARE) (AID 2283379). The method, boiled down:
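Readout: luciferase bioluminescence from CHO-K1 ARE-luc cells, measured 24 h post-dosing; agonism = increased mean luminescence vs DMSO controls, fitted in positive direction.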

For experiment [8], the target named is Estrogen receptor (Homo sapiens) (UniProt P03372). The experiment can be described thus: OT_ERa_GFPERaERE_0480: Odyssey Thera (OT) 8-hour HeLa Transcription Induction Assay for Estrogen Receptor (AID 2283381; active = hit-call score of the fitted dose curve at least 0.9, where 1 is the maximum; inactive = score below 0.9). The method in brief: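 GFP-ERE reporter, HeLa, 8 h exposure. Readout: fluorescence microscopy, high-content image analysis. Fit direction positive vs DMSO negative control.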
Chain of Estrogen receptor (Homo sapiens) (P03372 whole entry, looked up): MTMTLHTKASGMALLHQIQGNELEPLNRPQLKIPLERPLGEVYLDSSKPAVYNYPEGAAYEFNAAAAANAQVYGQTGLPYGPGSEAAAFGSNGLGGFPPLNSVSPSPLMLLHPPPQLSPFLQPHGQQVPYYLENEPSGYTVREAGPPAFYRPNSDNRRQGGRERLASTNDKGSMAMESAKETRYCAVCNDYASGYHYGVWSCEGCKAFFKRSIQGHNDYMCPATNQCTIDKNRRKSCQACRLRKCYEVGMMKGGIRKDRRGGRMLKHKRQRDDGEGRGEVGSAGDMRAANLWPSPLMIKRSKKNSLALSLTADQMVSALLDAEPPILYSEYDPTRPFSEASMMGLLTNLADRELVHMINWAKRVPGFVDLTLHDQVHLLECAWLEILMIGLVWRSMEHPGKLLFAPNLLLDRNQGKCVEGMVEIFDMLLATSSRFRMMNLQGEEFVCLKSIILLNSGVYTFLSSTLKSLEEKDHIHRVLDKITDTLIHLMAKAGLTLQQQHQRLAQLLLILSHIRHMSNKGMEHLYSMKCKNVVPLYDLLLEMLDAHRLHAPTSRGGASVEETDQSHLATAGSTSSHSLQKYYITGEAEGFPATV

The target is the same in experiment [9]. The experiment in a line: OT_ERa_GFPERaERE_0120: Odyssey Thera (OT) 2-hour HeLa Transcription Induction Assay for Estrogen Receptor (AID 2283382). The method, boiled down: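 Fluorescence microscopy read-out: inducible fluorescent protein reporter in HeLa cells, imaged 2 h post-dose. Signal increase over DMSO negative control fitted as single primary endpoint via high content image analysis.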

Experiment [10] has as its target Bile acid receptor (Homo sapiens) (UniProt Q96RI1). The experiment in a line: OT_FXR_FXRSRC1_1440: Odyssey Thera (OT) 24-hour HEK293T Protein-Complementation Assay for Farnesoid X receptor/SRC-1 Co-activator (AID 2283384). The method, boiled down: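 Fluorescence readout, 24 h post-dose, HEK293T; FXR and SRC-1 fused to complementary reporter fragments, association reconstitutes signal. Positive-direction fit vs DMSO baseline.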

Experiment [11] has as its target Peroxisome proliferator-activated receptor gamma (Homo sapiens) (UniProt P37231). The experiment in a line: OT_PPARg_PPARgSRC1_0480: Odyssey Thera (OT) 8-hour Protein-Complementation Assay for Peroxisome Proliferator-activated Receptor Gamma / SRC-1 Co-activator (AID 2283387).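 Note: nuclear to cytoplasmic split Venus YFP fluorescence ratio reporting PPARg SRC-1 interaction.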 The method in brief:
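HEK293T transiently transfected with PPARg and SRC-1 fused to Venus YFP fragments, compounds 8 h at 37C. Fixed, Draq5-stained cells imaged; nuclear/cytoplasmic 488 nm fluorescence ratio over at least 350 cells per image; gain fitted versus DMSO.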

For experiment [12] the target is unchanged. The experiment in a line: OT_PPARg_PPARgSRC1_1440: Odyssey Thera (OT) 24-hour Protein-Complementation Assay for Peroxisome Proliferator-activated Receptor Gamma/ SRC-1 Co-activator (AID 2283388). The method in brief: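 Transient HEK293T, YFP fragments 1-158/159-239 (mutant IFP1/IFP2) fused to PPARg/SRC-1; 24 h dosing; fix 4% formaldehyde, Draq5; Opera imaging 488/635 nm; N/C ratio, gain vs DMSO.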

Experiment [13] concerns the target Retinoic acid receptor RXR-alpha (Homo sapiens) (UniProt P19793). The experiment can be described thus: OT_NURR1_NURR1RXRa_0480: Odyssey Thera (OT) 8-hour HEK293T Protein Complementation Assay for Nurr1/retinoid X receptor (RXR) (AID 2283385). The method in brief:
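Read-out: fluorescence from protein-fragment complementation between Nurr1 and RXRα in human HEK293T cells, 8 h after dosing. DMSO served as negative control; increased signal counted as activity.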

Experiment [14] shares this target. The experiment in a line: OT_NURR1_NURR1RXRa_1440: Odyssey Thera (OT) 24-hour HEK293T Protein Complementation Assay for Nurr1/retinoid X receptor (RXR) (AID 2283386). The method, boiled down:
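Fluorescence PCA read-out; HEK293T; 24 h post-dose; bait/prey fused to reporter fragments; gain-of-signal fit vs DMSO negative control.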

Experiment [15] can be described thus: CEETOX_H295R_11DCORT: CeeTox H295R High-throughput Steroidogenesis Assay for 11-Deoxycortisol (11DCORT) (AID 2283432; active = hit-call score of the fitted dose curve at least 0.9, where 1 is the maximum; inactive = score below 0.9;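 for AC50: 11-deoxycortisol secreted into the medium measured by LC-MS/MS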). The note with it: actives raise or lower the signal. The method in brief: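 H295R cells prestimulated 48 h with 10 uM forskolin, then exposed 48 h to chemical in 0.1% DMSO. 11-Deoxycortisol in medium quantified by HPLC-MS/MS after MTBE extraction; bidirectional fit versus DMSO. MTT viability read in same wells.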

Experiment [16] in a line: CEETOX_H295R_OHPREG: CeeTox H295R High-throughput Steroidogenesis Assay for OH-Pregnenolone (OHPREG) (AID 2283434; active = hit-call score of the fitted dose curve at least 0.9, where 1 is the maximum; inactive = score below 0.9). The note with it: actives raise or lower the signal. The method, boiled down: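 Secreted 17alpha-hydroxypregnenolone measured by HPLC-MS/MS after liquid-liquid extraction. Human adrenal H295R cells received 48 h forskolin (10 uM) stimulation before 48 h chemical exposure at 0.1% final DMSO; MTT viability in same wells; bidirectional fit against DMSO.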

Experiment [17] is described as follows: CEETOX_H295R_OHPROG: CeeTox H295R High-throughput Steroidogenesis Assay for OH-Progesterone (OHPROG) (AID 2283435; active = hit-call score of the fitted dose curve at least 0.9, where 1 is the maximum; inactive = score below 0.9). The note with it: actives raise or lower the signal. The method, boiled down:
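HPLC-MS/MS quantification of 17alpha-hydroxyprogesterone secreted by H295R cells after 48 h chemical exposure, following 48 h 10 uM forskolin prestimulation. Gain or loss of signal fitted relative to DMSO. Viability checked by MTT in the same wells.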

The target of experiment [18] is Estrogen receptor beta (Homo sapiens) (UniProt Q92731). The experiment can be described thus: OT_ER_ERbERb_1440: Odyssey Thera (OT) 24-hour HEK293T Protein-Complementation Assay for Estrogen Receptor-beta/-beta Homodimer (AID 2283380).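 Note: fluorescence gain from ER beta LBD homodimer complementation read by laser scanning cytometry; scored as signal increase over DMSO baseline for both agonists and antagonists.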 The method, boiled down:
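Fluorescence increase, nuclear for agonists or whole-cell for antagonists, relative to DMSO vehicle, quantified by laser scanning cytometer after fixation and Draq5 staining. Readout from 24 h treatment of HEK293T cells carrying complementation-paired ER beta LBD (aa 310-547).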

The target of experiment [19] is Bile acid receptor (Homo sapiens) (UniProt Q96RI1). The experiment in a line: OT_FXR_FXRSRC1_0480: Odyssey Thera (OT) 8-hour HEK293T Protein-Complementation Assay for Farnesoid X receptor/SRC-1 Co-activator (AID 2283383). The method, boiled down: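 Fluorescence intensity read-out, 8 h post-dose, HEK293T protein-fragment complementation; FXR bait and SRC-1 prey each linked to reporter fragments. Activity scored as signal increase over DMSO negative control.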
Chain of Bile acid receptor (Homo sapiens) (Q96RI1 whole entry, looked up, the tested form may be a part): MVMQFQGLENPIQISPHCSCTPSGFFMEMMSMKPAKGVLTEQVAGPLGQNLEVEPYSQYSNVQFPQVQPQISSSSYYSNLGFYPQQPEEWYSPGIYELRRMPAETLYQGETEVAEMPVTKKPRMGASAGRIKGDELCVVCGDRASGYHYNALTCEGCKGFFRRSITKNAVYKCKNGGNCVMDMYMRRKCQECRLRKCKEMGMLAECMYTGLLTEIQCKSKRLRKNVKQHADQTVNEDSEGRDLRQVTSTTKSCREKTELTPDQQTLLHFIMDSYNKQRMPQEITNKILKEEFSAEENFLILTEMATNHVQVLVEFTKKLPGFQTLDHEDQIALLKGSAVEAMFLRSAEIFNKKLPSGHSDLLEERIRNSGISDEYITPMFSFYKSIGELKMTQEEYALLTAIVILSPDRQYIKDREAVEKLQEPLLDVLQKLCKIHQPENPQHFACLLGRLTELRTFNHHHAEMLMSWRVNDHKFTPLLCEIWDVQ

Experiment [20] deals with mouse Estrogen Receptor alpha (Era), Esr1 (gene 13982) (UniProt P19785). The experiment can be described thus: NVS_NR_mERa: NovaScreen (NVS) Nuclear Receptor Binding Assay for mouse Estrogen Receptor alpha (Era) (AID 2283378).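 Note: hit means loss of bound radioligand signal relative to DMSO.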 The method, boiled down:
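Test chemicals competed against a specific radioligand for binding to cell-free mouse Era. Duplicate wells at 25 uM were read 18 hours later by filter-based radiodetection, with loss of signal against DMSO scored as activity.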

Chain of Estrogen receptor beta (Homo sapiens) (Q92731 whole entry, looked up, the tested form may be a part): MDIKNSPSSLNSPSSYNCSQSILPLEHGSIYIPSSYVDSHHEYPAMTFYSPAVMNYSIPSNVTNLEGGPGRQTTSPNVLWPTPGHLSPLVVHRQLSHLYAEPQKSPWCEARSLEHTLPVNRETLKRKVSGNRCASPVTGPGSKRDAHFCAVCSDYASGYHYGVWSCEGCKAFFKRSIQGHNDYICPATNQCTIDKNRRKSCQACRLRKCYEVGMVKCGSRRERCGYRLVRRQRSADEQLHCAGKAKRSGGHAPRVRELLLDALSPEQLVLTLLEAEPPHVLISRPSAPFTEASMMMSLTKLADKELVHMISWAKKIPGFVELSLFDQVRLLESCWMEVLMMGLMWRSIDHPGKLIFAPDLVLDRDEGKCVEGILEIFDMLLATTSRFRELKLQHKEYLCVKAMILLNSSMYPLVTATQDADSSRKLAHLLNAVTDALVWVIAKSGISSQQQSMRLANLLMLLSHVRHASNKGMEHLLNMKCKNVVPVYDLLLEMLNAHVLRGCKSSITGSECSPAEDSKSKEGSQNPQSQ
Chain of Peroxisome proliferator-activated receptor gamma (Homo sapiens) (P37231 whole entry, looked up, the tested form may be a part): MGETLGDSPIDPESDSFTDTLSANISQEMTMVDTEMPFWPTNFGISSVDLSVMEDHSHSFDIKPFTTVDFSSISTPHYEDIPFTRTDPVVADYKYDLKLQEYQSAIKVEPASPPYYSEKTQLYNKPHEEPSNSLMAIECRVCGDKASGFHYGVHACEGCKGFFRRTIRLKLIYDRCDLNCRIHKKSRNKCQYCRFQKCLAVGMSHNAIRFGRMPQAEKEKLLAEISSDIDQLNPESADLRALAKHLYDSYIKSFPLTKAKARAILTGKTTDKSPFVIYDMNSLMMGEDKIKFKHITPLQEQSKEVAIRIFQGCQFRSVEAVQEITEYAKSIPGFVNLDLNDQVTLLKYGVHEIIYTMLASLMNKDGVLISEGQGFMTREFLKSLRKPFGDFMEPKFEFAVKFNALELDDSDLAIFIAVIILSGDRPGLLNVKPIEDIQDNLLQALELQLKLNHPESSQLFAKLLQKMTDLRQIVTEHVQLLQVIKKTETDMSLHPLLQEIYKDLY
Chain of human Norepinephrine Transporter (NET), SLC6A2 (gene 6530) (P23975 whole entry, looked up): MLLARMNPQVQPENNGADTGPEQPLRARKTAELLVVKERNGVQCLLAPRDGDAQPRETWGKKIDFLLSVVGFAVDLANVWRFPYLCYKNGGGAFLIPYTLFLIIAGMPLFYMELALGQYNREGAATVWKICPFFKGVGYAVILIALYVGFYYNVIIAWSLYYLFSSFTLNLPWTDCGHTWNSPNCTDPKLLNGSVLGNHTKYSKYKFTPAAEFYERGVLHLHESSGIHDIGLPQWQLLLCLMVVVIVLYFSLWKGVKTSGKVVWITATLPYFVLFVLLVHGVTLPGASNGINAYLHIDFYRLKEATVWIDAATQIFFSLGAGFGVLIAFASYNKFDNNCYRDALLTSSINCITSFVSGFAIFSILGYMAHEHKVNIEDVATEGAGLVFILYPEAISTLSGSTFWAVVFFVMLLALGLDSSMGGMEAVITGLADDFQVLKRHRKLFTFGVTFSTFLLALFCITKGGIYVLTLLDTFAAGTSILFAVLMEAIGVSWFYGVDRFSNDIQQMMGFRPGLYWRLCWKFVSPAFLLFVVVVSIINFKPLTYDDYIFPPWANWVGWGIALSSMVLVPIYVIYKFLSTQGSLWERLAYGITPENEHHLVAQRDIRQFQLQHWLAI
Chain of human Dopamine Transporter (DAT), SLC6A3 (gene 6531) (Q01959 whole entry, looked up): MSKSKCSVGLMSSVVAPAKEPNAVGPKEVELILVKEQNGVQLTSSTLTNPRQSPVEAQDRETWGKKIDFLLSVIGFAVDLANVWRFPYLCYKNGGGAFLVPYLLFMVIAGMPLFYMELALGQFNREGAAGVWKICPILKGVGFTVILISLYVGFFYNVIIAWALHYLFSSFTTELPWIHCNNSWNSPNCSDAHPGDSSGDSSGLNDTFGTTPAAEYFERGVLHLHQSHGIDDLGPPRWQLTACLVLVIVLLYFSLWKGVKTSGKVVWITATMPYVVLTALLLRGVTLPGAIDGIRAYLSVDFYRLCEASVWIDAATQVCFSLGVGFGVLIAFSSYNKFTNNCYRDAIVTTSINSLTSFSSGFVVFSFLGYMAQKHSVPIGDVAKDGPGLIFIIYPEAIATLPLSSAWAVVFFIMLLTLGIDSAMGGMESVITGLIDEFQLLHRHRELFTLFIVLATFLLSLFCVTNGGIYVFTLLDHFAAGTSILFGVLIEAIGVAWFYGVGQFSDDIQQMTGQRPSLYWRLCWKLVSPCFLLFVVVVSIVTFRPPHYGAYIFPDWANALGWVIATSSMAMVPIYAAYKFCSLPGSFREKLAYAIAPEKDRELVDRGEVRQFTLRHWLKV
Chain of Retinoic acid receptor RXR-alpha (Homo sapiens) (P19793 whole entry, looked up, the tested form may be a part): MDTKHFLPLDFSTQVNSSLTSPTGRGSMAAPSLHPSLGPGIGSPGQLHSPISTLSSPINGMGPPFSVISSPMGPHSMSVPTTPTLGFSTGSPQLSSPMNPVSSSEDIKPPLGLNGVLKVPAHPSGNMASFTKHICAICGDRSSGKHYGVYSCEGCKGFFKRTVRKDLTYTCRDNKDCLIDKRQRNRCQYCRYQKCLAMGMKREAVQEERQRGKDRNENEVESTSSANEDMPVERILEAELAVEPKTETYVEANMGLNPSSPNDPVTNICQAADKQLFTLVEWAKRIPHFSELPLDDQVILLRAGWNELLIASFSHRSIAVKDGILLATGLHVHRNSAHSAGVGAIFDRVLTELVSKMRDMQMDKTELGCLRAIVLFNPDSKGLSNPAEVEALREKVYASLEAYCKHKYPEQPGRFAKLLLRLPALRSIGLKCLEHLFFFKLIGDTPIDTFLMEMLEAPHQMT
Chain of Agonist Androgen Response Element (ARE), AR (gene 367) (P10275 whole entry, looked up): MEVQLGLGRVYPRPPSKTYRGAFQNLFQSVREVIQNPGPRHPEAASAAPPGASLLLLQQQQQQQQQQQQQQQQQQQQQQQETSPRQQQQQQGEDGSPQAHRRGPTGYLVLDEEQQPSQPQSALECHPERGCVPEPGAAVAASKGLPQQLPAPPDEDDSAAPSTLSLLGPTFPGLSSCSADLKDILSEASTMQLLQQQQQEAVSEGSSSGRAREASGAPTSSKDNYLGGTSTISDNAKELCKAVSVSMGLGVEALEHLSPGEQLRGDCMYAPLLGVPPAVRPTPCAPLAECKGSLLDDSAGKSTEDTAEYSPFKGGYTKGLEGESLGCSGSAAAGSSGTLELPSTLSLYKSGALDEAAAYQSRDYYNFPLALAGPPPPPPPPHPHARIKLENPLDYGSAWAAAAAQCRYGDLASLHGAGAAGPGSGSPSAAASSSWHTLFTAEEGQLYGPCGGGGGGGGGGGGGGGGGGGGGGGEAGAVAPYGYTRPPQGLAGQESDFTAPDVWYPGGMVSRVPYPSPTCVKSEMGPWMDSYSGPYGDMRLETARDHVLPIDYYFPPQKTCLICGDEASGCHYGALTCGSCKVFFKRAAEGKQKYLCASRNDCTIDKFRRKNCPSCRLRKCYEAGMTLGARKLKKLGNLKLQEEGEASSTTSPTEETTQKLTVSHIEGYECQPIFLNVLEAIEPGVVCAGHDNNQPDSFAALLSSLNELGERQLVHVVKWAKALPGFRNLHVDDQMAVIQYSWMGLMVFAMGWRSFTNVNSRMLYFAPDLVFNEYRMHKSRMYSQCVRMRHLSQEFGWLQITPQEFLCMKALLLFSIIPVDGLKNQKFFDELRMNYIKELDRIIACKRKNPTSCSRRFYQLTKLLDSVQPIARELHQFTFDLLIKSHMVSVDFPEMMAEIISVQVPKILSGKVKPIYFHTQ

As for `NCc1cccc(C2CCN(C(=O)c3ccc(C#Cc4ccccc4F)o3)CC2)c1`, the AC50 in experiment [1] is 5.98 µM (active); in [3], 18.9 µM (active); in experiment [4], 1.79 µM (active); in experiment [5], 16.7 µM (active); in [6] it was 4.42 µM (active); in [9], 12 µM (active). In addition, the molecule was classed as inactive in [2], in experiment [7], in experiment [8], in [10], in experiment [11] and in [12].

Consider `Clc1cc(Cl)c2c(c1)N=C1CCCCCN1C2`, for which the figures for the AC50 in experiment [3], in experiment [4] and in experiment [6] were 4.16 µM (active), 4.92 µM (active) and 3.55 µM (active), respectively. The call in experiment [8], in experiment [9], in experiment [10], in experiment [13], in [14] and in experiment [11] was inactive. Moreover, the result in [12], in [15], in [16] and in [17] was inactive.

Regarding `CN1C(=O)N(c2ccccc2Br)Cc2cnc(Nc3ccc4c(c3)OCC(CO)O4)nc21` (configuration not stated), the AC50 was 25 µM (active) in experiment [1]; 4.72 µM (active) in experiment [6]; 55.4 µM (active) in experiment [8]; 0.34 µM (active) in experiment [19]; 0.54 µM (active) in experiment [10]; 0.714 µM (active) in experiment [13]. For the same molecule, the AC50 in experiment [15] is 0.723 µM (active). Moreover, the outcome in experiment [18], in experiment [9], in [14], in experiment [12], in experiment [16] and in [17] was inactive.

As for `CC(C)(C)c1csc(-c2cc3cc(OCc4ccccc4CC(=O)O)ccc3o2)n1`, the AC50 in experiment [1] was 0.00229 µM (active); in [10] it was 69.8 µM (active); in experiment [13], 2.97 µM (active); in experiment [14] it was 29.1 µM (active). In addition, the result in experiment [18], in experiment [8], in experiment [9], in experiment [19], in experiment [11] and in experiment [12] was inactive.

For `CN(C)C(=O)C1(N2CCCCC2)CCN(CC[C@@]2(c3ccc(Cl)c(Cl)c3)CN(C(=O)c3ccccc3)CCO2)CC1`, the AC50 is 36 µM (active) in experiment [2]; 13.5 µM (active) in [3]; 2.76 µM (active) in experiment [4]; 2.33 µM (active) in experiment [6]; 0.203 µM (active) in experiment [20]; 16.8 µM (active) in [8]. Further, the AC50 in experiment [9] was 14.8 µM (active). The molecule was called inactive in experiment [7], in experiment [11] and in experiment [12].

Turning to `CCOC(=O)O[C@H](C)OC(=O)c1ccc2c(c1)cc(C(=O)NC1CCN(C(C)C)CC1)n2Cc1cc(-c2ccc(Cl)s2)on1`, the result in experiment [2], in experiment [18], in experiment [11] and in experiment [12] was inactive. The AC50 is 15.5 µM (active) in [3]; 3.21 µM (active) in [4]; 1.95 µM (active) in experiment [6]; 19.6 µM (active) in experiment [8]; 23.8 µM (active) in [9]; 74.9 µM (active) in [10].

For `Cc1cc(F)ccc1-c1cc(N2CC[C@@H](O)[C@H]2CO)ncc1N(C)C(=O)C(C)(C)c1cc(C(F)(F)F)cc(C(F)(F)F)c1`, the call in experiment [1], in [7], in experiment [18], in [8], in experiment [9] and in experiment [11] was inactive. In addition, the molecule was called inactive in experiment [12]. The concentration at half-maximal activity (AC50) in [6] is 5.97 µM (active); in experiment [14] it was 9.74 µM (active).
